PubChem BioAssay
Calls of active or inactive are those of the source.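 Rule for the calls: active = mean duplicate potentiation above the buffer control mean plus 5 SD of buffer wells; inactive = the rest.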

biological target: Potassium voltage-gated channel subfamily KQT member 2 (Rattus norvegicus) (UniProt O88943); experiment: KCNQ2 thallium flux enhancement – KCNQ2-CHO-K1 cells, selectivity assay for KCNQ1 potentiator project (AID 493009); conditions: FluxOR thallium flux fluorescence, at 10 µM; active compounds read high, scaled: buffer 0, activator control 100;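 note: assay conditions were tuned for KCNQ1 rather than KCNQ2 modulators; signal is max minus min fluorescence divided by baseline after thallium stimulus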
Sequence (O88943 whole entry, looked up): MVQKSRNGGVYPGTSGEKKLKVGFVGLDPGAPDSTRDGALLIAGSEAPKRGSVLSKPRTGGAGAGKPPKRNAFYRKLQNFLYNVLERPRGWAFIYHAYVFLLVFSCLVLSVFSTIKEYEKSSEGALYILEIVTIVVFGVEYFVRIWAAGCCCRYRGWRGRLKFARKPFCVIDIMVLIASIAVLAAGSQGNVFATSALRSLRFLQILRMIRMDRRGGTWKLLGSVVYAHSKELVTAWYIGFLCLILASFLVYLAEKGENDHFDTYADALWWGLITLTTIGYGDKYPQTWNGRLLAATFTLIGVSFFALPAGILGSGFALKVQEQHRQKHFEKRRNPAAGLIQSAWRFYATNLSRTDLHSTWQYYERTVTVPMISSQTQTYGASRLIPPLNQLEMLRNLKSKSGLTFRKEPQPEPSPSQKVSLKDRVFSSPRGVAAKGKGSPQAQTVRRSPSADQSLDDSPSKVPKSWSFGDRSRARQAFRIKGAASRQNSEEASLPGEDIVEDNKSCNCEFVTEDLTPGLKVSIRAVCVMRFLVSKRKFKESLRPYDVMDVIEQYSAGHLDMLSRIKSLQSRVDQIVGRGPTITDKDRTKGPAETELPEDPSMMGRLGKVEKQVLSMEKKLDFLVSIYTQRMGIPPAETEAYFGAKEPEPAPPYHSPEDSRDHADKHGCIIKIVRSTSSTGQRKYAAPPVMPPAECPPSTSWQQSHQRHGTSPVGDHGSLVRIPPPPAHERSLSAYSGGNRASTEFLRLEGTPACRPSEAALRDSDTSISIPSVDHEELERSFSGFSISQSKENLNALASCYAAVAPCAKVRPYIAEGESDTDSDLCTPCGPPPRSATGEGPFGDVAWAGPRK

**Q.** How did the potentiation turn out when `O=C(O)CCSc1ncnc2sc(-c3ccccc3)cc12` was run?
**A.** 220% (active)

**Q.** For `CC1(N2CCCCC2)CC2(O)C(=[N+]1[O-])CCC/C2=N\O` (stereo not given), which outcome is on record?
**A.** inactive

**Q.** Which outcome does the source give for `CCc1ccc(S(=O)(=O)Nc2cc3c(cc2N2CCCCC2)n(C)c(=O)c(=O)n3C)cc1` here?
**A.** inactive

**Q.** `CN(Cc1nccs1)C(=O)c1ccc(OC2CCN(Cc3ccccn3)CC2)cc1` was tested. Which outcome did it give?
**A.** inactive

**Q.** With `COc1ccc(C(=O)NC(=S)NNC(=O)c2ccc3ccccc3n2)cc1` as the molecule, how does the potentiation read?
**A.** 160% (active)

**Q.** `Cc1cc(Cl)n2nc(C)c(-c3ccc(Cl)cc3)c2n1` was tested. Which potentiation did it give?
**A.** 340% (active)

**Q.** With `O=C1CN(S(=O)(=O)c2ccccc2)CC(=O)N1CCc1ccccc1` as the molecule, how does the outcome read?
**A.** inactive

**Q.** Which outcome does the source give for `CC(=O)N1N=C(N)SC12CCCC2` here?
**A.** inactive

**Q.** For `C=CCn1c(=S)[nH]c2scc(-c3cccs3)c2c1=O`, which potentiation is on record?
**A.** 554% (active)

**Q.** Which potentiation does the source give for `Cc1[nH]n(C(N)=S)c(=O)c1N=Nc1ccc2ccccc2c1` here?
**A.** 628% (active)

**Q.** `O=[N+]([O-])c1cc(C(F)(F)F)ccc1Oc1cccnc1[N+](=O)[O-]` was tested. Which outcome did it give?
**A.** inactive

**Q.** How did the outcome turn out when `Cc1ncc(CN2CCC(CO)(CCc3ccccc3)CC2)s1` was run?
**A.** inactive

**Q.** Which outcome does the source give for `CC(=O)Nc1ccc(S(=O)(=O)N2CCC(C(=O)O)CC2)cc1` here?
**A.** inactive

**Q.** With `O=C1CCC(c2ccc(-n3ccnc3)cc2)=NN1` as the molecule, how does the outcome read?
**A.** inactive

**Q.** For `O=C(CNc1ccc2c(c1)OCO2)N/N=C\c1cn(Cc2ccccc2)c2ccccc12`, which outcome is on record?
**A.** inactive

**Q.** How did the outcome turn out when `Cc1cc(C)cc(-n2ccnc2SCC(=O)Nc2nccs2)c1` was run?
**A.** inactive

**Q.** With `CCOc1ccc(C(=O)C(CCC(CN(C)C)C(=O)c2ccc(OCC)cc2)CN(C)C)cc1` (stereo not given) as the molecule, how does the potentiation read?
**A.** 152% (active)

**Q.** `CCOC(=O)c1cnc2c(C)c(Cl)ccc2c1N1CCN(CC)CC1` was tested. Which outcome did it give?
**A.** inactive

**Q.** With `COc1cc(OC)cc(C(=O)NC(=S)N(Cc2ccccc2)C(C)C)c1` as the molecule, how does the potentiation read?
**A.** 380% (active)

**Q.** Which potentiation does the source give for `O=P(CCCCCCCCCP(=O)(c1ccccc1)c1ccccc1)(c1ccccc1)c1ccccc1` here?
**A.** 327% (active)

**Q.** Which outcome does the source give for `COc1ccc2c(c1)cc(C)c1nnc(SCC(=O)N3CCN(C(=O)c4ccco4)CC3)n12` here?
**A.** inactive

**Q.** `O=C(CNC(=O)c1ccccc1)NCc1ccc(Cl)cc1` was tested. Which outcome did it give?
**A.** inactive

**Q.** How did the potentiation turn out when `CSC(=S)N/N=C(\C)c1ccccc1` was run?
**A.** 283% (active)

**Q.** How did the outcome turn out when `Cc1nonc1NC(=O)OC1CCCCC1` was run?
**A.** inactive

**Q.** `CCOc1ccc(CN(CCC#N)C(=S)NC(=O)c2ccccc2)cc1` was tested. Which potentiation did it give?
**A.** 216% (active)

**Q.** With `CCCN1CCC(NC(=S)Nc2cccc(Cl)c2Cl)CC1` as the molecule, how does the outcome read?
**A.** inactive

**Q.** With `COc1ccc(NC(=O)/C(=C/c2ccc(OC(C)=O)c(OC)c2)NC(C)=O)cc1` as the molecule, how does the outcome read?
**A.** inactive

**Q.** With `COCCN(C(=O)COC(=O)/C=C/c1cccs1)c1c(N)n(Cc2ccccc2)c(=O)[nH]c1=O` as the molecule, how does the outcome read?
**A.** inactive

**Q.** How did the potentiation turn out when `Cc1cccc(NC(=O)C(=O)NNC(=O)c2ccc(C(C)(C)C)cc2)c1` was run?
**A.** 483% (active)

**Q.** With `COc1ccc(NC(=S)NC(=O)c2ccccc2Cl)cc1` as the molecule, how does the outcome read?
**A.** inactive

**Q.** Which potentiation does the source give for `Cc1csc(NC(=S)NC(=O)c2ccccc2)n1` here?
**A.** 156% (active)

**Q.** How did the outcome turn out when `CCN(CC)CCn1c(OC)cc(=O)[nH]c1=O` was run?
**A.** inactive

**Q.** With `Cc1cc(NC(=O)CSc2cn(CCNC(=O)c3ccc(F)cc3)c3ccccc23)no1` as the molecule, how does the outcome read?
**A.** inactive

**Q.** How did the potentiation turn out when `Cc1ccc(OCc2n[nH]c(=S)n2-c2ccc(Br)cc2)cc1` was run?
**A.** 146% (active)

**Q.** Which outcome does the source give for `CCN1C(=O)/C(=C\C(=O)c2cccs2)c2cc(Br)ccc21` here?
**A.** inactive

**Q.** For `CCOc1ccc(-n2cc(C(=O)Nc3cccc(C)n3)c3cc(OC)c(OC)cc3c2=O)cc1`, which outcome is on record?
**A.** inactive

**Q.** Which potentiation does the source give for `C=CCNC(=S)Nc1sc2c(c1C(=O)OCC)CC(C(C)C)OC2` (stereo not given) here?
**A.** 246% (active)

**Q.** Which outcome does the source give for `CC(=O)c1c(C)[nH]c(C(=O)Nc2cccc(C(F)(F)F)c2)c1C` here?
**A.** inactive

**Q.** `Cc1nn(CCc2nn[nH]n2)c2nc(-c3ccc(C4CCCCC4)cc3)cc(C(F)(F)F)c12` was tested. Which potentiation did it give?
**A.** 182% (active)

**Q.** `CCCCC(Nc1ncnc2ccccc12)C(=O)O` (stereo not given) was tested. Which outcome did it give?
**A.** inactive
